Bioassay records deposited in PubChem BioAssay by National Center for Advancing Translational Sciences (NCATS).
Compounds with a hit are over-represented: about 10% of the library has one in this group of screens.
HEK293 tox: HEK 293 cell cytotoxicity | HEK 293 viability, ATP luminescence (CellTiter-Glo), 48-72 h | hit rate 6.6% among 94,000 | Potency, µM (top dose mostly 115 µM), most hits filed as inhibitors; further: nearly all actives have a fitted effect of over 60% in size
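HEK 293 cells seeded at 250 cells/well were exposed to compound for 48 or 72 hr at 37 degree Celsius. Viability taken as ATP content by CellTiter-Glo luminescence.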
GPT2 inh: GPT2 alanine aminotransferase inhibition; Recombinant GPT2, coupled pyruvate oxidase/HRP Amplex Red fluorescence; hit rate 0.25% among 100,000; Q8TD30; Potency, µM (highest dose often 57.7 µM), most hits filed as inhibitors; further: nearly all actives have a fitted effect of over 60% in size
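Fluorescence of coupled pyruvate oxidase/HRP/Amplex Red system (50uM Amplex, 30 min, dark) reports pyruvate formed by GPT2. Enzyme reaction: 10ng/uL GPT2, 2mM L-alanine, 250uM a-KG, 30 min room temperature, pH 7.5; 50uM AOA control.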
hNpr1 antagonist: human Npr1 receptor antagonism; P16066; HEK293 hNpr1 GloSensor cGMP, ANP-stimulated luminescence; Potency, µM (titrated, usually from 46.3 µM), actives largely listed as inhibitors; hit rate 1.6% among 76,000; AID 1347048; calls by dose curve; further: nearly all actives have a fitted effect of over 60% in size
Target sequence (P16066 whole entry, looked up): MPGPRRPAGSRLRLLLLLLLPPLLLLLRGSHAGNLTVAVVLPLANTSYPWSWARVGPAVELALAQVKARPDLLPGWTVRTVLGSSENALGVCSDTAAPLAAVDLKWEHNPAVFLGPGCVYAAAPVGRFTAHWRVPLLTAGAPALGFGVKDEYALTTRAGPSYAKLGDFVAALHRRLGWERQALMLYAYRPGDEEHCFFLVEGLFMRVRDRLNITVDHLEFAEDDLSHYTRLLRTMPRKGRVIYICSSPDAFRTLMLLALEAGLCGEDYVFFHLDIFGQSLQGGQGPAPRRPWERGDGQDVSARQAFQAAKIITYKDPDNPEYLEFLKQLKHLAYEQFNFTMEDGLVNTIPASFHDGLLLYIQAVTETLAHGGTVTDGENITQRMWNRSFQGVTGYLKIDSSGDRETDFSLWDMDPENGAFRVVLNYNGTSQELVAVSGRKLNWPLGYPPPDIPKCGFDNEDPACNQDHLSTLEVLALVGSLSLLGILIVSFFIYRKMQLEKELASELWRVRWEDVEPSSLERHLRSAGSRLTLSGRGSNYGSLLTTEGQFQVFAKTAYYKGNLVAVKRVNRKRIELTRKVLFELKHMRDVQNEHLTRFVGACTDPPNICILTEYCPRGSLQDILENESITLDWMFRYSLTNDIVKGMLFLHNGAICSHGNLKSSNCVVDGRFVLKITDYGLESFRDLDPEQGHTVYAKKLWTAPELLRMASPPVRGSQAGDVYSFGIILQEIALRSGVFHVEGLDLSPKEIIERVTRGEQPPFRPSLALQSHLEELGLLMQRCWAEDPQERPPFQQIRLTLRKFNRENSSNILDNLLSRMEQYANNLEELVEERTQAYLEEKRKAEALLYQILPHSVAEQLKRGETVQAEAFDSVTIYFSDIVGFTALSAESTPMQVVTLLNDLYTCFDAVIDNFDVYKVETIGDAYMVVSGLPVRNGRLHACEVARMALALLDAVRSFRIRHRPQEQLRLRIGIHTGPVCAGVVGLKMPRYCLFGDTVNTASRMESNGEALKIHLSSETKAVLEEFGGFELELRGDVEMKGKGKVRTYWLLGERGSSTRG
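HEK293 cells stably expressing human Npr1 and cGMP GloSensor pGS-40F, loaded 2 h with 2% GloSensor reagent, given compound 30 min at room temperature. Luminescence read before and 20 min after 0.1 nM hNppA.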
Luciferase inh: inhibitors of firefly (Photinus pyralis) luciferase | hit rate 2.5% among 76,000 | AID 1347043 | Potency, µM (doses to about 115 µM), actives largely listed as inhibitors | purified P. pyralis luciferase, luminescence, biochemical; further: nearly all actives have a fitted effect of over 65% in size
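Luminescence read by CCD imager after adding enzyme (10nM final) to wells holding compound, titrated in qHTS. Substrates 10uM each D-luciferin and ATP; buffer 50mM Tris acetate pH 7.5, 10mM Mg acetate, Tween-20, BSA.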
3T3 cytotox: cytotoxic compounds in NIH 3T3 cells; NIH 3T3 viability, CellTiter-Glo ATP luminescence, 48-72 h; Potency, µM (doses to about 96.7 µM), most hits filed as inhibitors; hit rate 4.3% among 94,000; AID 1345082; further: nearly all actives have a fitted effect of over 55% in size
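Mouse fibroblast NIH 3T3 cells, 400 per well, received compound via pintool and were incubated for 48 or 72 hr prior to CellTiter-Glo ATP luminescence measurement.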
Large screens that a line does not name were inactive; ! = a repeat was not active. Unless noted, the call rests on the fitted dose curve; in most records, active means well fitted curve in the direction sought with a large enough effect; inconclusive means small, poorly fitted or top-dose-only effect, or another doubt; inactive means no such curve, though single readings can be large; an effect the other way counts as inactive or inconclusive.

Cc1nn(-c2ccc(F)cc2)c(Oc2ccccc2F)c1CCC(=O)N(C)C(C)C	HEK293 tox 35µM, 3T3 cytotox inconclusive
O=C(C[C@@H]1CCNC[C@@H]1Cc1cc(CC2CCCCC2)on1)NCc1ccco1	HEK293 tox 45µM, hNpr1 antagonist inconclusive, 3T3 cytotox 100µM
COc1ccc(Nc2ccnc(N3CCC(NC(=O)c4ccccc4Cl)CC3)n2)cc1	HEK293 tox 40µM, 3T3 cytotox inconclusive (no result: hNpr1 antagonist, Luciferase inh)
COc1cccc(N2C(=O)NC(=NC3CCCCC3)C23CCCN(Cc2ccc(N(C)C)cc2)C3)c1 (centres undefined)	HEK293 tox 32µM, 3T3 cytotox 28µM (no result: hNpr1 antagonist, Luciferase inh)
COc1ccc(C(=O)N2CCN(c3nccc(Nc4ccccc4Cl)n3)CC2)cc1	HEK293 tox inconclusive, 3T3 cytotox inconclusive (no result: hNpr1 antagonist, Luciferase inh)
COc1ccc(-c2ccnc(N[C@H]3CO[C@H]4[C@@H]3OC[C@@H]4NC(=O)c3ccc(C)cc3)n2)cc1	HEK293 tox inconclusive, 3T3 cytotox inconclusive
CNCC[C@H](Oc1cccc2ccccc12)c1cccs1	GPT2 inh 9.7µM! (no result: HEK293 tox, hNpr1 antagonist, Luciferase inh, 3T3 cytotox)
Cc1ccccc1CC(=O)N1CCC2(CC1)N=C(c1cccc(Br)c1)NO2	HEK293 tox 89µM, hNpr1 antagonist inconclusive, 3T3 cytotox inconclusive
CN1C[C@@H](NS(=O)(=O)c2ccccc2)C[C@H]1c1nc(-c2ccccn2)no1	Luciferase inh 22µM, 3T3 cytotox inconclusive
Clc1ccc(CN2CCOC[C@H](Oc3cccnc3)C2)cc1	HEK293 tox inconclusive, 3T3 cytotox inconclusive
O=C(c1ccc(Cl)cc1)N1CC2(CCCN(CC3CCCCC3)C2)Cc2ccccc21 (centres undefined)	HEK293 tox inconclusive, 3T3 cytotox inconclusive (no result: hNpr1 antagonist, Luciferase inh)
O=C(C1CCCC1)N1CCC(C(=O)N2CCC(c3ccccc3)CC2)CC1	HEK293 tox inconclusive, 3T3 cytotox inconclusive (no result: hNpr1 antagonist, Luciferase inh)
O=C(Nc1cccs1)N1CCNc2cnc(Nc3cccc(C(F)(F)F)c3)nc2C1	HEK293 tox 79µM, 3T3 cytotox 79µM
CC(=O)Nc1cc(-c2cn(C)c(=O)n3cc(COc4ccc(Cl)cc4)nc23)ccn1	none
COc1ccc(-c2cc(C(=O)Nc3ccc(Cl)cc3)c3cnn(C)c3n2)cc1	none (no result: GPT2 inh, hNpr1 antagonist, Luciferase inh)
COc1ccc(Nc2ncc(-c3ccccc3OC)c3c2OCC3)cn1	HEK293 tox inconclusive, hNpr1 antagonist inconclusive, Luciferase inh 32µM, 3T3 cytotox inconclusive
O=C(NC1CCCN(c2cc(-c3ccccc3)[nH]n2)C1)c1ccc2cc[nH]c2c1 (centres undefined)	HEK293 tox inconclusive, GPT2 inh inconclusive, hNpr1 antagonist inconclusive, Luciferase inh 14µM, 3T3 cytotox inconclusive
O=C(Cc1ccccc1F)N1CCN(c2cc(-c3ccc(Cl)cc3)[nH]n2)CC1	none
CN(C)c1nccnc1OC1CCN(C(=O)CC2CCCC2)C1 (centres undefined)	HEK293 tox inconclusive, Luciferase inh 35µM
O=C(NCc1ccccn1)c1cccc2c1CCN2C(=O)C1CC1	3T3 cytotox inconclusive
FC(F)(F)c1ccc2nc([C@H]3CCN(C4CCCCC4)C3)[nH]c2c1	HEK293 tox inconclusive, Luciferase inh 56.2µM, 3T3 cytotox 89.1µM
CC1Oc2ccc(NS(=O)(=O)c3ccc(F)cc3)cc2CN(Cc2ccc(F)cc2)C1=O (centres undefined)	HEK293 tox 44.7µM, 3T3 cytotox inconclusive
O=C(c1cccc(Cl)c1)N1CCCC(C(=O)N2CCC(N3CCCC3=O)CC2)C1 (centres undefined)	none (no result: hNpr1 antagonist, Luciferase inh)
Cc1nn(-c2ccc(F)cc2)c(C)c1[C@@H]1C=C[C@@H](NC(=O)CC(C)(C)CC(=O)O)C1	3T3 cytotox inconclusive
COc1ccc(C(=O)N2CCCC3(C2)C(=NC2CCCCC2)NC(=O)N3c2cc(F)cc(F)c2)cc1 (centres undefined)	none (no result: hNpr1 antagonist, Luciferase inh)
O=C1NCCCCCCN(Cc2ccncc2)[C@@H]2CN(Cc3ccncc3)CC[C@H]12	none
CCN1C(=O)C2(CCN(S(=O)(=O)c3ccc(C(C)C)cc3)CC2)c2ccccc21	HEK293 tox inconclusive
Cc1ccc(CCN2CCCCC23Cc2ccccc2CN([S+](C)(=O)[O-])C3)cc1 (centres undefined)	HEK293 tox 79µM, 3T3 cytotox inconclusive (no result: hNpr1 antagonist, Luciferase inh)
O=C(COc1ccc(Cl)cc1)N1CCN(c2cc(-c3ccccc3)[nH]n2)CC1	HEK293 tox 89µM, 3T3 cytotox inconclusive
O=C(NC1CCCCC1)c1ccc2nc(-c3cccnc3)oc2c1	none (no result: hNpr1 antagonist, Luciferase inh)
Cc1ccc(-c2[nH]ncc2CN2CCN(c3ccc(Cl)cn3)CC2)cc1C	HEK293 tox 35.5µM, GPT2 inh inconclusive, 3T3 cytotox inconclusive
O=C(Cc1ccccc1)N1CCC(c2noc(COc3ccc(F)cc3)n2)CC1	HEK293 tox 45µM, GPT2 inh inconclusive, 3T3 cytotox inconclusive (no result: hNpr1 antagonist, Luciferase inh)
CC(CNc1nccc(C2(c3ccccc3Cl)CCNCC2)n1)CN(C)C (centres undefined)	3T3 cytotox inconclusive
COc1ccc2c(c1)OC[C@@H]1CN(C)C(=O)CCN(C(=O)OCC(C)C)[C@H]21	3T3 cytotox inconclusive (no result: GPT2 inh, hNpr1 antagonist, Luciferase inh)
C[S+](=O)([O-])Nc1cccc(Nc2ncc(-c3cccc(F)c3)c3c2OCC3)c1	HEK293 tox inconclusive, 3T3 cytotox 31.6µM
CCN1c2cc(C(=O)Nc3ccc(C)cc3C)ccc2C(=O)N2CCCCCC21 (centres undefined)	HEK293 tox inconclusive, 3T3 cytotox inconclusive
COc1ccc(-c2nc(C(C)C)nc3c2CCN(C(=O)c2ccccc2F)CC3)cc1	HEK293 tox inconclusive
Cc1nn(-c2ccccc2)c(Oc2ccccc2)c1CCC(=O)NCC1CCCO1 (centres undefined)	HEK293 tox inconclusive, 3T3 cytotox inconclusive
Cc1ccc(C(=O)N(C)Cc2ccc(-c3ccccc3)cc2)cc1	HEK293 tox 89µM, 3T3 cytotox inconclusive
CC(=O)Nc1cccc(C(=O)N2CCC(n3cc(-c4nc(C(C)C)no4)nn3)CC2)c1	none
Cc1ccccc1CC(=O)NC1CCN(c2cc(-c3ccccc3)[nH]n2)CC1	HEK293 tox inconclusive, 3T3 cytotox inconclusive
CC(=O)N1CCC2(CC1)OC(=O)N(Cc1ccccc1)C2(C)c1cccnc1 (centres undefined)	3T3 cytotox inconclusive
Cc1ccc(C(=O)N(C)Cc2cccc(C(F)(F)F)c2)cc1	HEK293 tox 100µM, 3T3 cytotox inconclusive
Cc1cc(CNC(=O)Cc2ccc(-n3cnnn3)cc2)c2[nH]c(C)c(C)c2c1	HEK293 tox inconclusive, 3T3 cytotox 20µM
Cc1ccc2nc(C3CCN(Cc4ccccc4)CC3)[nH]c(=O)c2c1	none
COCc1nc(-c2ccc(OC3CN(C(=O)c4cc(C)n(C)n4)C3)cc2)no1	HEK293 tox inconclusive
Fc1ccc(OCC2CCCN(c3ccc(Cn4ccnc4)cn3)C2)cc1 (centres undefined)	HEK293 tox inconclusive, 3T3 cytotox inconclusive
CC(C)N1CC[C@H](c2nc3ccc(C#N)cc3[nH]2)C1	Luciferase inh 40µM
